Data: PubChem BioAssay (NCATS)
Results filed as inconclusive are left out. Active and inactive are the calls of the source. The call rests on the fitted dose curve; in most records, active means well fitted cell-killing curve with a large enough effect; inconclusive means small, poorly fitted or top-dose-only effect, or effect the other way; inactive means flat fitted curve, though single readings scatter.

Tested on: Tov-21-G
Experiment: Primary qHTS to identify gynecologic anti-cancer compounds using libraries of approved drugs and bioactive compounds (AID 1345084); further: nearly all actives have a fitted effect of over 55% in size
Settings: Gynecologic cancer cell panel viability, ATPlite luminescence, 48 h; series mostly up to 57.5 µM; activity change, negative = cytotoxicity: at the top concentration
Procedure, shortened: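 Five-point cytotoxicity, 48 h drug exposure at 37 C, 5% CO2, on cells seeded 16 h beforehand. ATP content read by ATPlite luminescence.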
On the % scale 0 is the no-effect control and ±100 the full control effect.

Structure (SMILES)	activity change, negative = cytotoxicity
C=C(C(=O)O)[C@@H]1CC[C@@]2(C)CCC[C@@](C)(O)[C@@H]2C1	-2.49% (inactive)
Cc1ccc(C)c(S(=O)(=O)n2cnc3ccccc32)c1	-1.72% (inactive)
COc1ccccc1CN[C@H]1CCCN[C@H]1c1ccccc1	-0.348% (inactive)
CC(CNS(=O)(=O)C(C)C)c1ccc(-c2ccc(C#N)cc2)cc1 (stereo not given)	-22.2% (inactive)
C[C@@]12CC3(S(=O)(=O)O)OC(O1)[C@]1(COC(=O)c4ccccc4)[C@H]3C[C@]21O[C@@H]1O[C@H](CO)[C@@H](O)[C@H](O)[C@H]1O	-16.6% [at 25.3 µM] (inactive)
CC(CCO)CCC1C2(C)CCCC(C)(C)C2CC[C@@]1(C)O (stereo not given in full)	4.47% [at 38.5 µM] (inactive)
O=C(OC1C=C(CO)C2C(OC3OC(CO)C(O)C(O)C3O)OC=CC12O)c1ccc(O)cc1 (stereo not given)	-2.36% [at 25.3 µM] (inactive)
CC1(C)CC[C@]2(C(=O)O)CC[C@]3(C)C(=CCC4[C@@]5(C)C[C@@H](O)[C@H](O)[C@@](C)(CO)C5CC[C@]43C)C2C1 (stereo not given in full)	1.21% [at 25.3 µM] (inactive)
Cc1cccc(-c2nn3c(c2-c2ccnc4ccc(C(N)=O)cc24)CCC3)n1	3.51% (inactive)
CC1(C)C[C@@H]2[C@H](C1)[C@@]1(C)C[C@]13C(O)OC[C@]3(O)[C@H]2O (stereo not given in full)	-8.02% (inactive)
COc1c2cc(c(O)c1OC)CCCCC(O)CCc1ccc(O)c-2c1 (stereo not given)	-0.0871% [at 38.5 µM] (inactive)
CC1(C)CC2C(O)C3=C(CC(C)(O)C2C1)C(=O)OC3 (stereo not given)	6.35% (inactive)
OCC1=C[C@@H](O)[C@@H]2C=CO[C@@H](O[C@@H]3O[C@H](CO)[C@@H](O)[C@H](O)[C@H]3O)[C@H]12	-0.0092% [at 38.5 µM] (inactive)
CC1=CCC[C@@H]2[C@@](C)(CCc3ccoc3)[C@H](C(=O)O)CC[C@@]12C	4.2% [at 38.5 µM] (inactive)
Cc1cc(-n2c(=O)[nH]c(=O)n(C)c2=O)ccc1Oc1ccc(SC(F)(F)F)cc1	6.56% (inactive)
CC1(C)OC(=O)CC(O)C2(C)C1CC(=O)C1(C)C2C(O)CC2(C)C(c3ccoc3)OC(=O)C3OC321 (stereo not given)	7.64% [at 25.3 µM] (inactive)
CC(=O)OC1C(O)/C(C)=C\C2C(OC(=O)c3ccccc3)C(C)CC2(OC(C)=O)C(OC(C)=O)C(C)/C=C/C(C)(C)C1OC(C)=O (stereo not given)	1.36% [at 25.3 µM] (inactive)
COC(=O)C1=C[C@@H](O)[C@@H](O)[C@H](O[C@@H]2O[C@H](CO)[C@@H](O)[C@H](O)[C@H]2OC(=O)/C=C/c2ccccc2)C1	-1.8% [at 25.3 µM] (inactive)

Structure (SMILES)	activity change, negative = cytotoxicity
N#CN1CCC[C@@H](n2nc(-c3ccc(Oc4ccc(F)cc4F)cc3)c(C(N)=O)c2N)C1	-14.6% (inactive)
O=C(O)[C@H]1Cc2ccccc2CN1	4.78% [at 6.55 µM] (inactive)
C=C(C)C1Cc2c(ccc3c2OCC(c2ccc(O)cc2O)C3)O1 (stereo not given)	14.1% [at 38.5 µM] (inactive)
C=C[C@H]1[C@H](O[C@@H]2O[C@H](CO)[C@@H](O)[C@H](O)[C@H]2O)OC=C(C(=O)OC)[C@H]1CC=O	0.73% [at 38.5 µM] (inactive)
NC[C@H]1CCC[C@@H](CNC(=O)[C@@H](Cc2c[nH]c3ccccc23)NC(=O)N2CCC3(C=Cc4ccccc43)CC2)C1	3.22% [at 38.5 µM] (inactive)
CC1C2=CC(=O)OC2(O)CC2C1CCC1C(C)(C)CCC(O)C21C (stereo not given)	-18.6% [at 38.5 µM] (inactive)
COc1ccc(C2(O)c3ccccc3NC(=O)C2OC)cc1 (stereo not given)	-0.653% (inactive)
C/C(=C\CCC(C)CCO)C(=O)OC[C@H]1O[C@@H](O[C@@H]2OC=C(C(=O)O)[C@H]3CC[C@](C)(O)[C@@H]23)C(O)[C@@H](O)C1O (stereo not given in full)	11% [at 25.3 µM] (inactive)
CC(C)C1(O)NC(=O)C(CC2(O)c3ccccc3N3C(=O)C(C)(C)NC32)n2c1nc1ccccc1c2=O (stereo not given)	-1.12% [at 25.3 µM] (inactive)
C=CC(C)(O)CC/C=C(\C)C(=O)O[C@@H]1[C@@H](O)[C@H](OC(C)(C=C)CC/C=C(\C)C(=O)O)O[C@H](CO)[C@H]1OC(=O)/C(C)=C/CCC(C)(O)C=C (stereo not given in full)	-6.91% [at 25.3 µM] (inactive)
CC1=C[C@H]2[C@@H](CC1=O)[C@H](C)C[C@H](O)[C@H]2C(C)C	17.7% (inactive)
CC(=C\C(C)O)/C=C(\C)C(=O)CC1CC(CC(N)=O)CC(=O)O1 (stereo not given)	-8.67% [at 38.5 µM] (inactive)
CC1(C)C[C@H](O)C[C@@]2(C)[C@H]1[C@H](O)C=C1COC(=O)[C@@]12O	-1.12% (inactive)
Cc1oc2nc3c(c(NC(=O)CN4CCCC4=O)c2c1C)CCCC3	6.23% (inactive)
CCNC(=O)C1CC(F)(c2ccc(CN3CCCC3)c(F)c2)C1 (stereo not given)	0.197% (inactive)
O=C(O)CC(CCc1ccccc1)OC1OC(CO)C(O)C(O)C1O (stereo not given)	6.95% [at 38.5 µM] (inactive)
CC1OC(O[C@H]2CC[C@@]3(C)C(CC[C@]4(C)C3CC=C3C5CC(C)(C)CC[C@]5(C(=O)OC5OC(CO)C(OC6OCC(OC7OCC(O)C(O)C7O)C(O)C6O)C(O)C5O)CC[C@]34C)C2(C)C)C(O)C(O)C1OC1OC(CO)C(O)C(OC2OC(CO)C(O)C(O)C2O)C1O (stereo not given in full)	-4.11% [at 6.55 µM] (inactive)
